{
  "source": "PubChem BioAssay (NCI)",
  "note": "About 83,000 compounds went through this panel and 20% of them were active in at least one assay; those are over-represented in the sample as a whole.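 Testing used 96-well plates and a 48-hour single-concentration exposure. Example: -40 means 40% of the starting cells died.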 Values without a mark were called inactive. Active and inactive are the calls of the source. How the source made its calls: active means growth percent below 10; inactive means the rest.",
  "data": [
    {"tested_on": "NCI-H23 lung", "test": "NCI-60 one-dose screen, 48 h (100 = growth as untreated, 0 = no growth, -100 = all killed)", "settings": "10 µM unless noted", "values": [
      {"smiles": "CCOC(=O)Nc1cc(-c2ccc(C)c(NS(C)(=O)=O)c2)nn2c(C)nnc12", "growth": "18%"},
      {"smiles": "O=C1OC2(c3ccccc31)c1ccccc1-c1ccccc12", "growth": "89.6%"},
      {"smiles": "COP(=O)(OC)C(c1ccccc1)(c1ccccc1)c1ccccc1", "growth": "104%"},
      {"smiles": "CCOc1cc(/C=C/C(=O)CC(=O)/C=C/c2ccc(OC(=O)CNc3nc4ccc(OC)cc4s3)c(OCC)c2)ccc1OC(=O)CNc1nc2ccc(OC)cc2s1", "growth": "55.7%"},
      {"smiles": "Cc1cn(C(C=O)OC(C=O)CO)c(=O)[nH]c1=O", "note": "(centres undefined)", "growth": "107%"},
      {"smiles": "Oc1c(Cl)cc(Oc2cc(Cl)c(O)c(CN3CCOCC3)c2)cc1CN1CCOCC1", "growth": "99.6%"},
      {"smiles": "Nc1nc(Nc2ccccc2SSc2ccccc2Nc2nc(N)nc(-c3ccc(I)cc3)n2)nc(-c2ccc(I)cc2)n1", "growth": "47.3%"},
      {"smiles": "CNc1nc(NC2CCCC2)nc(Sc2ccc(OC)cc2)n1", "growth": "39.4% [100 µM]"},
      {"smiles": "Cn1cc(NC(=O)Nc2cc(C(=O)O)n(C)c2)cc1C(=O)O", "growth": "109%"},
      {"smiles": "CCOC(=O)CCC(=O)O[C@H]1[C@H](O[C@@H]2[C@@H](C)[C@H](O[C@H]3C[C@@](C)(OC)[C@@H](O)[C@H](C)O3)[C@@H](C)C(=O)O[C@H](CC)[C@@](C)(O)[C@H](O)[C@@H](C)C(=O)[C@H](C)C[C@@]2(C)O)O[C@H](C)C[C@@H]1N(C)C", "growth": "99.6%"},
      {"smiles": "O=C(NC1CCCCC1)c1ccc(Nc2ncnc3c2cnn3-c2ccccc2)cc1", "growth": "72%"},
      {"smiles": "Cc1sc2nc(NCCc3cccs3)[nH]c(=O)c2c1C", "growth": "98.5%"},
      {"smiles": "CCCc1n(Cc2ccc3ccccc3c2)cc[n+]1Cc1ccc2ccccc2c1", "growth": "-28.2% (active)"},
      {"smiles": "O=C1/C(=C/c2ccccc2O)C(=S)SN1Cc1ccco1", "growth": "105%"},
      {"smiles": "COc1cccc(/C=N\\NC(=O)c2ccncc2)c1O", "growth": "58.5%"},
      {"smiles": "COc1ccc(C(=O)COc2ccc(/C=C3\\Oc4ccc5ccccc5c4C3=O)cc2)cc1", "growth": "90.7%"},
      {"smiles": "CN1CCN(CCCOc2ccc3ncnc(Nc4ccc(OCc5cccc(F)c5)c(Cl)c4)c3c2)CC1", "growth": "54.9%"},
      {"smiles": "N/C(=N\\c1nc2ccccc2s1)NC(=O)Nc1ccccc1Cl", "growth": "34.9%"},
      {"smiles": "O=C1/C(=C/c2cccc(Cl)c2)CCc2ccccc21", "growth": "101%"},
      {"smiles": "NC(=O)NS(=O)(=O)c1ccc(N2N=C(C(F)(F)F)CC2c2cc(C(F)(F)F)cc(C(F)(F)F)c2)cc1", "note": "(centres undefined)", "growth": "91.3%"},
      {"smiles": "COc1ccc(N2CCN(CC(=O)N3CCN(c4nnc(-c5ccccc5)c(-c5ccccc5)n4)CC3)CC2)cc1", "growth": "46.8%"},
      {"smiles": "O=C(Nc1ccccc1OC(=O)c1ccccc1)c1ccccc1", "growth": "70.6%"},
      {"smiles": "Oc1c(N=Nc2nn[nH]n2)ccc2ccccc12", "growth": "72.8%"},
      {"smiles": "N#Cc1ncc(-c2ccc(C(F)(F)F)cc2)c(NC2CCCCCC2)n1", "growth": "29.9%"}
    ]}
  ]
}
